# Measured values published in PubChem BioAssay (EPA / NIEHS).
# Records with an inconclusive call do not appear. Activity calls are given as the source filed them. How the source made its calls: active means hit-call score of the fitted dose curve at least 0.9, where 1 is the maximum; inconclusive means response in the unintended direction; inactive means score below 0.9.
# Biological target: Estrogen receptor beta (Homo sapiens) (UniProt Q92731)
# Test: OT_ER_ERbERb_0480: Odyssey Thera (OT) 8-hour HEK293T Protein-Complementation Assay for Estrogen Receptor-beta/-beta Homodimer (AID 2283357);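 further: active means signal gain over DMSO baseline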
# In short: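 Fluorescence intensity, nuclear for agonists and nuclear plus cytoplasmic for antagonists, was quantified by laser scanning cytometry versus vehicle after 8 h treatment. The cells were HEK293T stably carrying ER beta LBD fragment-complementation partners.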
# Chain of Estrogen receptor beta (Homo sapiens) (Q92731 whole entry, looked up): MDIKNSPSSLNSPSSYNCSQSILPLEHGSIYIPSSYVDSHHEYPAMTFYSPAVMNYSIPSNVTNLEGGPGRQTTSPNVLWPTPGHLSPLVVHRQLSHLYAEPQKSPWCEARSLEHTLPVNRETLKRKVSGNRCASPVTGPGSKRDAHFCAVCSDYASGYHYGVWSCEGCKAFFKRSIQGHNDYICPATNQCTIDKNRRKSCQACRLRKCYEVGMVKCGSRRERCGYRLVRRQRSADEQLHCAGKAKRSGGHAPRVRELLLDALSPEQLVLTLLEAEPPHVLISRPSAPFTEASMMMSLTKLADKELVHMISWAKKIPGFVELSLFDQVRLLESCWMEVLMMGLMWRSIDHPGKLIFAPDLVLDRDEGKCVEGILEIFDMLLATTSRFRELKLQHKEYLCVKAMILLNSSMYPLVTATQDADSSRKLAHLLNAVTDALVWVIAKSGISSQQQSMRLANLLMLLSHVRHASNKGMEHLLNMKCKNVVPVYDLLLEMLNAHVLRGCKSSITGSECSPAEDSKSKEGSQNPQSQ
SMILES,AC50,outcome
COC(=O)c1c(C)cc(O)c(C)c1O,55.5 µM (active),–
O=C(O)CCCC[C@@H]1SC[C@@H]2NC(=O)N[C@@H]21,–,inactive
O=C(c1ccccc1)C1CCC1,–,inactive
CC(=O)OC(C)C,–,inactive
O=S1(=O)OC(c2ccc(O)cc2)(c2ccc(O)cc2)c2ccccc21,–,inactive
CC(=O)[C@H]1[C@H](C#N)C[C@H]2[C@@H]3CC=C4C[C@@H](O)CC[C@]4(C)[C@H]3CC[C@@]21C,–,inactive
O=S(=O)(O)c1ccccc1C=Cc1ccc(-c2ccc(C=Cc3ccccc3S(=O)(=O)O)cc2)cc1,65.5 µM (active),–
NC(=O)c1ccccc1O,–,inactive
Oc1ccc(Cl)cc1Cc1cc(Cl)ccc1O,11.9 µM (active),–
CCCCCCCOC(=O)CCC,–,inactive
CC(C)c1ccc2cc(C(C)C)ccc2c1,–,inactive
CCCCCCCC/C=C\CCCCCCCC(=O)OCCO,–,inactive
CCCc1ccc(OC)cc1,–,inactive
CN(C)c1ccc(N=Nc2ccccc2C(=O)O)cc1,–,inactive
CC/C=C\C/C=C\C/C=C\CCCCCCCC(=O)O,–,inactive
CCCCC/C=C\C/C=C\CCCCCCCC(=O)OC,–,inactive
CC=C1CC2C=CC1C2 (stereo not given),–,inactive
Cc1ccc(N/N=c2\c(=O)cc/c(=N/Nc3ccc(S(=O)(=O)O)cc3)c2=O)c(C)c1,–,inactive
CC(C)=CCC[C@H](C)CCO,–,inactive
CCCCCCCCCCCCCOP(=O)(O)O,–,inactive
O=c1cc(-c2ccccc2)oc2ccccc12,–,inactive
O=C1CCCC1,–,inactive
CC(C)(C)c1ccc(-c2ccc(C(C)(C)C)cc2)cc1,–,inactive
CN(C)c1ccc(C(=N)c2ccc(N(C)C)cc2)cc1,–,inactive

# Biological target: Retinoic acid receptor alpha (Homo sapiens) (UniProt P10276)
# Sequence (P10276 whole entry, looked up): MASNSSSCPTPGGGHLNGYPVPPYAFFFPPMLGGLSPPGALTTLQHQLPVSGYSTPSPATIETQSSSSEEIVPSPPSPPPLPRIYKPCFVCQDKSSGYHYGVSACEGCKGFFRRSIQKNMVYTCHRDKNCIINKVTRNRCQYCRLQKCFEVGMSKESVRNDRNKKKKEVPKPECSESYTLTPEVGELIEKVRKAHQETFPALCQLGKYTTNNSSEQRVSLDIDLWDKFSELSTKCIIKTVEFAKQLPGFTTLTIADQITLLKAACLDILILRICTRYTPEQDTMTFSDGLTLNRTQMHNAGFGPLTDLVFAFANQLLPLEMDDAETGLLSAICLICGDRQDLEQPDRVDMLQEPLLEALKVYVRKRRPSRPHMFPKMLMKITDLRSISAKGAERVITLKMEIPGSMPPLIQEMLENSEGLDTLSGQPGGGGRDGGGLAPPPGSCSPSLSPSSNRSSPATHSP
# Test: NVS_NR_hRAR_Antagonist: NovaScreen (NVS) Nuclear Receptor Binding Assay for human Retinoic Acid Alpha Receptor Antagonism (RAR) (AID 2283358)
# In short: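 Cell-free TR-FRET binding assay with extracted human RARalpha in antagonist mode, read 2 h after dosing. Loss of signal was fitted relative to DMSO; the primary screen used 25 uM in duplicate, with concentration series on follow-up.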
SMILES,AC50,outcome
CC(C)c1ccc2c(C(C)C)cc(C(C)C)c(S(=O)(=O)O)c2c1,12.9 µM (active),–
Oc1ccc(Cl)cc1Cc1cc(Cl)ccc1O,–,inactive
CCCCCCCC/C=C\CCCCCCCC(=O)OCCO,–,inactive
CCCCCCCCCCCCCOP(=O)(O)O,–,inactive

# Biological target: human Peroxisome Proliferator-activated Receptor alpha (PPARa), PPARA (gene 5465) (UniProt Q07869)
# Sequence (Q07869 whole entry, looked up): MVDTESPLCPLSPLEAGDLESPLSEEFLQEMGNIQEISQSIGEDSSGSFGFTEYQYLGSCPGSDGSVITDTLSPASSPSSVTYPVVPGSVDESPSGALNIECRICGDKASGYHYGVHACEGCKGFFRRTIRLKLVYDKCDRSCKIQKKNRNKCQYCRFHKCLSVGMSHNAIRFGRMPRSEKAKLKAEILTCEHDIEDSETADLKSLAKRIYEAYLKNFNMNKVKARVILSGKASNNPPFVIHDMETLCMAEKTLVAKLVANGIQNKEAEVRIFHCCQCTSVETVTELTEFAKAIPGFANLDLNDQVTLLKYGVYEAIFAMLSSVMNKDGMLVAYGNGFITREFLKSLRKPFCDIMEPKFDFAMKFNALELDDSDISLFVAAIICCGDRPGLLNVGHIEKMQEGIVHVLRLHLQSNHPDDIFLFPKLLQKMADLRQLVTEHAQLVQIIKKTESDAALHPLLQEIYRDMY
# Test: NVS_NR_hPPARa: NovaScreen (NVS) Nuclear Receptor Binding Assay for human Peroxisome Proliferator-activated Receptor alpha (PPARa) (AID 2283359);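 further: activity means loss of TR-FRET signal versus DMSO baseline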
# In short: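 Cell-free TR-FRET binding assay with extracted PPARα protein, read 1 h after dosing. Primary screen in duplicate at 25 uM, with actives retested in concentration series. Loss of signal versus DMSO.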
SMILES,AC50,outcome
CC(C)c1ccc2c(C(C)C)cc(C(C)C)c(S(=O)(=O)O)c2c1,7.37 µM (active),–
Oc1ccc(Cl)cc1Cc1cc(Cl)ccc1O,14 µM (active),–
CCCCCCCC/C=C\CCCCCCCC(=O)OCCO,12.5 µM (active),–
CC/C=C\C/C=C\C/C=C\CCCCCCCC(=O)O,–,inactive
CCCCC/C=C\C/C=C\CCCCCCCC(=O)OC,–,inactive
CCCCCCCCCCCCCOP(=O)(O)O,–,inactive

# Biological target: human Thyroid Receptor Alpha (TRa), THRA (gene 7067) (UniProt P10827)
# Sequence (P10827 whole entry, looked up): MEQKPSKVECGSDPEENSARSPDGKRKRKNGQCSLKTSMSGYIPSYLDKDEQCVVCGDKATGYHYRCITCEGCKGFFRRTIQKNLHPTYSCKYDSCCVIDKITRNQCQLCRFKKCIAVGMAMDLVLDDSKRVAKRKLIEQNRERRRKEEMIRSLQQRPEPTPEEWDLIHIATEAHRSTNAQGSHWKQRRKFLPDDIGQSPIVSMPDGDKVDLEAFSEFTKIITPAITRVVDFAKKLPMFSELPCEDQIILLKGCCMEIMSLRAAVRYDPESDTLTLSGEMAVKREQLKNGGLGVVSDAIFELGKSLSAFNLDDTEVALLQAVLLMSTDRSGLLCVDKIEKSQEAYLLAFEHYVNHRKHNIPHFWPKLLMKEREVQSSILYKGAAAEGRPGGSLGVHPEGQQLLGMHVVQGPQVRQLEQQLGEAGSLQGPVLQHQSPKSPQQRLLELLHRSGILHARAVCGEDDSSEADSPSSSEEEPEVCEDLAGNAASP
# Test: NVS_NR_hTRa_Antagonist: NovaScreen (NVS) Nuclear Receptor Binding Assay for human Thyroid Receptor Alpha Antagonism (TRa) (AID 2283362);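 further: activity is loss of signal relative to DMSO baseline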
# In short: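 AlphaLISA chemiluminescent immunoassay readout, taken 1 h post-dosing in a cell-free system with extracted protein. Activity was scored as signal loss against DMSO negative control, from duplicate single-concentration (25 uM) testing followed by concentration-response follow-up.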
SMILES,AC50,outcome
O=S1(=O)OC(c2ccc(O)cc2)(c2ccc(O)cc2)c2ccccc21,11 µM (active),–
CC/C=C\C/C=C\C/C=C\CCCCCCCC(=O)O,–,inactive
Cc1ccc(N/N=c2\c(=O)cc/c(=N/Nc3ccc(S(=O)(=O)O)cc3)c2=O)c(C)c1,18.6 µM (active),–

# Biological target: Glucocorticoid receptor (Homo sapiens) (UniProt P04150)
# Sequence (P04150 whole entry, looked up): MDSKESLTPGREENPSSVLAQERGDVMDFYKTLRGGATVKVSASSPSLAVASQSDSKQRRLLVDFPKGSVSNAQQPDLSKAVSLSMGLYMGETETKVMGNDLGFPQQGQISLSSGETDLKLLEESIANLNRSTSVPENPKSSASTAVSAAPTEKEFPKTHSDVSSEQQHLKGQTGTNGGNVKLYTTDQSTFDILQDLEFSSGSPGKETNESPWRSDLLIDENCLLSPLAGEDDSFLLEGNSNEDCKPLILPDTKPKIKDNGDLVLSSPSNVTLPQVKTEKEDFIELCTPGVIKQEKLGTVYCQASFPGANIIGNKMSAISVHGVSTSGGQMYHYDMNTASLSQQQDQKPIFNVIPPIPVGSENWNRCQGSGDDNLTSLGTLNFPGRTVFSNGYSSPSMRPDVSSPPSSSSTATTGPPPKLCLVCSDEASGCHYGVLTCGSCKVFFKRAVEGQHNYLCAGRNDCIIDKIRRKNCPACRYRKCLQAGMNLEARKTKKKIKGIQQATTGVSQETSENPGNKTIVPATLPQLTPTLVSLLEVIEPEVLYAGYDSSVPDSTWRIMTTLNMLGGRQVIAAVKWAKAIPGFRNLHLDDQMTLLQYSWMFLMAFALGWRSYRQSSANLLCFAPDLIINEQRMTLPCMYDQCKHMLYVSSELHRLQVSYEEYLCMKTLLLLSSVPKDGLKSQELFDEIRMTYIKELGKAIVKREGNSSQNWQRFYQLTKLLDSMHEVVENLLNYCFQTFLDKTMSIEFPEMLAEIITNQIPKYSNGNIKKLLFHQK
# Test: NVS_NR_hGR: NovaScreen (NVS) Nuclear Receptor Binding Assay for human Glucocorticoid Receptor (GR) (AID 2283363);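 on AC50: activity is loss of specific radioligand binding signal relative to DMSO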
# In short: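 Cell-free radioligand displacement assay on extracted human GR, read 16 h after dosing by filter-based scintillation counting. Screened in duplicate at 25 uM, then concentration series for actives; loss of signal versus DMSO baseline.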
SMILES,AC50,outcome
CC(C)c1ccc2c(C(C)C)cc(C(C)C)c(S(=O)(=O)O)c2c1,10.9 µM (active),–
O=S(=O)(O)c1ccccc1C=Cc1ccc(-c2ccc(C=Cc3ccccc3S(=O)(=O)O)cc2)cc1,3.61 µM (active),–
Oc1ccc(Cl)cc1Cc1cc(Cl)ccc1O,2.65 µM (active),–
C#CC1(O)CC[C@H]2[C@@H]3CCC4=CCCC[C@@H]4[C@H]3CC[C@@]21C (stereo not given in full),5.07 µM (active),–
CCCCCCCCCCCCCOP(=O)(O)O,10.4 µM (active),–
O=C1CCCC1,–,inactive

# Biological target: Nuclear receptor subfamily 1 group I member 2 (Homo sapiens) (UniProt O75469)
# Sequence (O75469 whole entry, looked up): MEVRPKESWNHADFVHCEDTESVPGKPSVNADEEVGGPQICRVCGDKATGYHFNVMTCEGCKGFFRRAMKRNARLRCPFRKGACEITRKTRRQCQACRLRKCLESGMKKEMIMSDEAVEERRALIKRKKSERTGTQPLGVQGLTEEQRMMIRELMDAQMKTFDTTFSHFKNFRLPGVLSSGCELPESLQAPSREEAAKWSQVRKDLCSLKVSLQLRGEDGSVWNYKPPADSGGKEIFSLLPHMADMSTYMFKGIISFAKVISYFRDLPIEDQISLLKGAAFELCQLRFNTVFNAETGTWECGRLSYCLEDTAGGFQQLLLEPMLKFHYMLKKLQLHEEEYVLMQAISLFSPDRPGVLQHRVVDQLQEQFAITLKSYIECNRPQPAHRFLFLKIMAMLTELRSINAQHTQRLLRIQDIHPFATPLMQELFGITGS
# Test: NVS_NR_hPXR: NovaScreen (NVS) Nuclear Receptor Binding Assay for human Pregnane X Receptor (PXR) (AID 2283365);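 further: a drop in FRET signal versus DMSO baseline means the compound binds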
# In short: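 TR-FRET signal read at 2 h in a cell-free human PXR binding format. DMSO served as negative control and baseline; activity scored as signal loss. Single-concentration duplicate screen (25 uM), then concentration-response follow-up.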
SMILES,outcome,AC50
COC(=O)c1c(C)cc(O)c(C)c1O,inactive,–
CC(C)c1ccc2c(C(C)C)cc(C(C)C)c(S(=O)(=O)O)c2c1,–,0.393 µM (active)
CC(=O)OC(C)C,inactive,–
O=S1(=O)OC(c2ccc(O)cc2)(c2ccc(O)cc2)c2ccccc21,inactive,–
Oc1ccc(Cl)cc1Cc1cc(Cl)ccc1O,–,16.8 µM (active)
CCCCCCCC/C=C\CCCCCCCC(=O)OCCO,inactive,–
CC/C=C\C/C=C\C/C=C\CCCCCCCC(=O)O,–,3.05 µM (active)
CCCCC/C=C\C/C=C\CCCCCCCC(=O)OC,inactive,–
Cc1ccc(N/N=c2\c(=O)cc/c(=N/Nc3ccc(S(=O)(=O)O)cc3)c2=O)c(C)c1,–,2.79 µM (active)
CCCCCCCCCCCCCOP(=O)(O)O,inactive,–
O=c1cc(-c2ccccc2)oc2ccccc12,inactive,–

# Biological target: mouse Estrogen Receptor alpha (Era), Esr1 (gene 13982) (UniProt P19785)
# Sequence (P19785 whole entry, looked up): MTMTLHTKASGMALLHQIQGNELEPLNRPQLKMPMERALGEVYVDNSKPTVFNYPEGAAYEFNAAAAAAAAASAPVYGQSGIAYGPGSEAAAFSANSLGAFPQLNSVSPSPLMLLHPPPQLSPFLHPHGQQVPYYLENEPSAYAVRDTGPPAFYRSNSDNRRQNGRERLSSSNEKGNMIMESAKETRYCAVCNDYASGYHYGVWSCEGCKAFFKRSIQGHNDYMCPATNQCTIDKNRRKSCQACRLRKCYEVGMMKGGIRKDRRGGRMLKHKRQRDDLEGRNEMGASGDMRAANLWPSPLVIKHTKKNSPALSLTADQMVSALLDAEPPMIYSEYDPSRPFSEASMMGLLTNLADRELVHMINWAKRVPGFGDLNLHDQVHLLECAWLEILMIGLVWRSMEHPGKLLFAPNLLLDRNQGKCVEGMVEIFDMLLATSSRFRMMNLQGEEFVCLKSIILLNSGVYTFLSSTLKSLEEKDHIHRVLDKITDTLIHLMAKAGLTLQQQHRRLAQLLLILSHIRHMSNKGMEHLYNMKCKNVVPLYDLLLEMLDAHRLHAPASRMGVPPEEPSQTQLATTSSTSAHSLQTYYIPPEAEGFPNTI
# Test: NVS_NR_mERa: NovaScreen (NVS) Nuclear Receptor Binding Assay for mouse Estrogen Receptor alpha (Era) (AID 2283378);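 further: hit means loss of bound radioligand signal relative to DMSO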
# In short: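 Filter scintillation counts of bound radioligand, measured 18 h post-dose, gave the readout; decreased signal relative to DMSO controls indicated displacement from mouse Era. Primary screen ran in duplicate at 25 uM; active chemicals were retested across concentrations.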
SMILES,outcome,AC50
O=C(O)CCCC[C@@H]1SC[C@@H]2NC(=O)N[C@@H]21,inactive,–
CC(=O)OC(C)C,inactive,–
O=S1(=O)OC(c2ccc(O)cc2)(c2ccc(O)cc2)c2ccccc21,–,20.1 µM (active)
CC(=O)[C@H]1[C@H](C#N)C[C@H]2[C@@H]3CC=C4C[C@@H](O)CC[C@]4(C)[C@H]3CC[C@@]21C,–,4.26 µM (active)
CC(C)(c1cc(Br)c(OCCO)c(Br)c1)c1cc(Br)c(OCCO)c(Br)c1,inactive,–
CN(C)c1ccc(N=Nc2ccccc2C(=O)O)cc1,inactive,–
CC/C=C\C/C=C\C/C=C\CCCCCCCC(=O)O,inactive,–
CCCCC/C=C\C/C=C\CCCCCCCC(=O)OC,inactive,–
C#CC1(O)CC[C@H]2[C@@H]3CCC4=CCCC[C@@H]4[C@H]3CC[C@@]21C (stereo not given in full),–,6.99 µM (active)
CCCCCCCCCCCCCOP(=O)(O)O,–,39.4 µM (active)
CN(C)c1ccc(C(=N)c2ccc(N(C)C)cc2)cc1,inactive,–
